The list is not random: actives were taken first. Their share in the collection is about 17%.
TDP1 inh: blocks human tyrosyl-DNA phosphodiesterase 1; Q9NUW8; recombinant TDP1, AlphaScreen DNA substrate cleavage; Potency, µM (highest dose often 130 µM), for the others: at the top dose activity change, negative = inhibition, most hits filed as inhibitors; actives 0.28% (n = 350,000); AID 485290; note: % is set by controls: 0 for no effect and ±100 for the full control effect; nearly all actives have a fitted effect of over 40% in size
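Steps: enzyme plus compound, 15 min RT; add biotin/phosphotyrosine-FITC oligonucleotide (15 nM final), react 5 min; add donor/acceptor beads (10 ug/ml final), 10 min; read AlphaScreen. Tdp1 at 1 nM final.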
DT40 TDP1 CPT: growth inhibition of DT40 Tdp1-/-;hTDP1 cells with camptothecin (screen for TDP1 inhibitors). actives 12% (n = 420,000). Potency, µM (doses to about 46.2 µM), for inactives: at the top dose activity change, negative = growth inhibition, usual class: inhibitors. chicken DT40 Tdp1-/-;hTDP1 cells + 20 nM CPT, ATP luminescence, 48 h; note: % is set by controls: 0 for no effect and ±100 for the full control effect; nearly all actives have a fitted effect of over 55% in size
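Chicken DT40 Tdp1-/- cells stably complemented with human TDP1 were seeded at 400 cells/well in medium containing 20 nM camptothecin, exposed to pin-transferred compounds, and grown at 37 °C for at least 48 hr. Viability was read as ATP luminescence.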
DT40 TDP1 no CPT: qHTS for Inhibitors of human tyrosyl-DNA phosphodiesterase 1 (TDP1): qHTS in cells in absence of CPT. DT40 Tdp1-/- hTDP1 cells, no CPT, ATP luminescence, 48 h. Potency, µM (titrated, usually from 46.2 µM), without a hit: at the top dose activity change, negative = growth inhibition, usual class: inhibitors. actives 15% (n = 420,000); note: % is set by controls: 0 for no effect and ±100 for the full control effect; nearly all actives have a fitted effect of over 55% in size
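Growth of hTDP1-complemented DT40 Tdp1-knockout cells is measured by ATP luminescence after at least 48 hr compound exposure at 37 °C, with DMSO substituting for the 20 nM CPT used in the parallel screen.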
ClpP mod: qHTS Assay for Activators of ClpP | ATP-dependent Clp protease proteolytic subunit (Bacillus subtilis (strain 168)), P80244 | actives 1.9% (n = 340,000) | purified B. subtilis ClpP, FRET peptide cleavage, 20 min | Potency, µM (titrated, usually from 57.5 µM), without a hit: at the top dose activity change, negative = active; active = well fitted falling curve with a large enough effect; inconclusive = small, poorly fitted or top-dose-only effect; inactive = no such curve, though single readings can be large or run the other way; note: the source files actives as falling curves though it sought activators and does not explain the sign; nearly all actives have a fitted effect of over 65% in size
Target sequence (P80244 whole entry, looked up): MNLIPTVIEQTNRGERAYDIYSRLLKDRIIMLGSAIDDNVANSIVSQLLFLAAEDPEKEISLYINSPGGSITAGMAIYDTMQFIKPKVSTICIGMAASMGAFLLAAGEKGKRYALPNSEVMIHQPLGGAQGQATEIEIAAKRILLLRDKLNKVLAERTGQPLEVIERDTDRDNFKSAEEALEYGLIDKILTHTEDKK
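Purified B. subtilis ClpP, 10 microg/mL final in Tris/HCl pH8 with KCl, BSA, glycerol and Tween-20, cleaved an Abz/nitrotyrosine-quenched decapeptide. Fluorescence (ex 320, em 430) was read at 0 and 20 min at room temperature. Delta was normalized to 5.8 microM ADEP and DMSO/no-enzyme controls.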
Starred values were filed as active, the others as inactive; ? = inconclusive; . = no result given; [ ] = another dose, or the depositor's remark. Unless noted, calls come from the whole dose curve; as a rule, active = well fitted curve in the direction sought with a large enough effect; inconclusive = small, poorly fitted or top-dose-only effect, or another doubt; inactive = no such curve, though single readings can be large; an effect the other way counts as inactive or inconclusive. Potency is the fitted concentration of half-maximal effect.

SMILES	TDP1 inh	DT40 TDP1 CPT	DT40 TDP1 no CPT	ClpP mod
O=C(NCCOc1ccccc1)c1ccc2c(c1)S(=O)(=O)c1cc(Cl)ccc1C2=O	3.8%	?	?	0.0%
O=C(NCc1ccccc1)c1ccc(-c2ccc(F)cc2)o1	4.7%	-9.2%	-14.4%	28.2µM*
CCO[C@H]1OC(C(=O)N2CCOCC2)=C[C@@H](c2ccc(Br)cc2)[C@@H]1CCCO	2.6%	?	-18.4%	1.1%
Cc1ccc(C)c(S(=O)(=O)N2CCCOC2CNC(=O)C(=O)NCc2ccc3c(c2)OCO3)c1 (centres undefined)	3.5%	?	?	-0.5%
CCCn1c2ccccc2c2cnn(CC(=O)NCc3cc(OC)ccc3OC)c(=O)c21	-2.5%	18.4µM*	?	-26.0%
COc1cc(C(C)=O)ccc1Oc1ncnc2c1cnn2-c1ccc(F)cc1	-2.6%	?	9.2µM*	-2.6%
CC1(Oc2cccnc2Cl)CCN(Cc2ccc(OC(F)(F)F)cc2)C1 (centres undefined)	.	20.6µM*	18.4µM*	4.6%
CCn1c(CN2CCC(C)CC2)nc2cc(NC(=O)c3cccc([N+](=O)[O-])c3)ccc21	0.5%	14.6µM*	23.1µM*	0.7%
CC(=O)c1c(C)[nH]c(C(=O)COC(=O)CCCOc2ccccc2)c1C	-0.5%	5.3%	-2.6%	.
O=C(/C=C/Nc1ccccc1)c1ccc(Cl)cc1Cl	0.0%	-22.2%	?	-0.7%
COc1cccc(CNC(=O)[C@@H]2CCCN2C(=O)[C@@H]2CCCN2C(=O)c2c(F)cccc2F)c1	.	-11.8%	-16.4%	-1.6%
COc1cccc(NC(=O)c2cc(-c3ccc(C)o3)nc3ccccc23)c1	.	?	?	-7.7%
Cc1ccc(NC(=O)CCCn2c(=O)c3cccn3c3cccnc32)cc1C	-2.6%	?	?	-7.1%
COCC(=O)NCc1ccc2c(c1)cc(C)n2C	-2.6%	8.9%	-2.0%	.
Cc1ccc(CSc2nnc(-c3ccc(NC(=O)CCc4ccccc4)cc3)n2C)cc1	.	?	?	-3.4%
CC1Cc2nc(SCC(=O)Nc3ccc4c(c3)OCCO4)n(C)c(=O)c2S1 (centres undefined)	5.6%	?	?	-0.6%
CCN1CCCC1CNCc1cccc(OC)c1OCc1ccccc1F (centres undefined)	1.9%	-19.5%	-7.0%	0.5%
O=C(/C=C/c1ccccc1)N/C(=C/c1ccccc1)C(=O)Nc1cccc(C(=O)O)c1	2.6%	2.8%	-9.6%	.
Cc1cc(N)n2ncc(-c3cccc(Br)c3)c2n1	0.0%	-7.2%	-20.3%	17.8µM*
O=S(=O)(NCc1ccc(Cl)cc1)c1ccc(N2CCCCS2(=O)=O)cc1	3.8%	11.6µM*	8.2µM*	2.4%
N#Cc1ccc(C23CC4(C2)[C@H](CN(CC2CCCCC2)[C@@H]4c2ccccc2)C3c2ccc(Cl)nc2)cc1 (some centres undefined)	9.9%	13µM*	14.6µM*	-1.1%
COc1ccc(C2/C=C\CN(C(=O)c3ccccc3)CC(=O)N2Cc2ccc(F)cc2)cc1 (centres undefined)	10.3%	-26.9%	?	2.0%
Cc1ccc(S(=O)(=O)Nc2ccccc2C(=O)N2CCCCCC2)cc1	.	-4.5%	-18.2%	0.4%
c1ccc(C(=C2CCCO2)c2ccccc2)cc1	.	-6.9%	-6.4%	-3.5%
COc1cccc(C(=O)CSc2nnc(-c3cc(OC)c(OC)c(OC)c3)o2)c1	8.0%	?	20.6µM*	-7.3%
SMILES	TDP1 inh	DT40 TDP1 CPT	DT40 TDP1 no CPT	ClpP mod
Cc1ccc(S(=O)(=O)N2CCCCC2)cc1NC(=O)c1ccc2ccccc2n1	7.1%	0.9%	-18.2%	-0.7%
O=C(Nc1nc2ccc(C(=O)N3CCCCC3)cc2s1)C1CCCCC1	3.6%	2.59µM*	4.11µM*	.
COc1ccc(NC(=O)c2ccc(NCCN3C(=O)CCC3=O)c([N+](=O)[O-])c2)cc1	-12.8%	16.5%	-13.9%	.
CC(=O)Nc1ccc(NC(=O)C(C)OC(=O)c2cccc(S(=O)(=O)N3CCCCC3)c2)cc1 (centres undefined)	-1.5%	-2.2%	?	28.2µM*
COc1ccc(S(=O)(=O)N2CCc3cc4c(cc3C2C)OCCCO4)cc1 (centres undefined)	4.9%	16.4µM*	?	-7.0%
Cc1cnc(-n2ncc(C(=O)NCCc3cccnc3)c2C)nc1-c1cccs1	.	-5.3%[9.04 µM]	20.6µM*	.
CC(Oc1cccc(Cl)c1)C(=O)Nc1cc(Cl)ccc1N1CCOCC1 (centres undefined)	-4.8%	20.6µM*	?	-0.5%
Cc1cc(=O)c2cccc(Br)c2[nH]1	2.4%	-21.8%	-20.9%	-1.4%
COc1ccc(-c2cnc3c(NC=O)cc(-c4ccc(S(C)(=O)=O)cc4)cn23)cc1OC	.	2.91µM*	2.91µM*	-8.8%
COc1cc(/C=C2/SC(=S)N(CCC(=O)Nc3cccnc3)C2=O)cc(OC)c1OC	.	?	?	2.4%
CCNC(=S)N/N=C/c1cccc(OCc2c(F)cccc2Cl)c1	-2.7%	?	16.4µM*	-2.9%
COc1ccc(OC)c(NC(=O)c2ccc3c(c2)C(=O)N(CC2CCCO2)C3=O)c1 (centres undefined)	.	0.8%	-4.3%	.
CCOC(=O)c1cnc2ccc(OC)cc2c1Nc1ccc(N2CCN(C)CC2)cc1	.	23.1µM*	20.6µM*	.
CCc1ccc(C(O)c2ncc(-c3ccc4ccccc4c3)[nH]2)cc1 (centres undefined)	.	-9.8%	?	4.6%
CCCCOc1ccc(C(=O)NNC(=O)c2cnccn2)cc1OC	-0.5%	8.2µM*	20.6µM*	-2.8%
Cc1ccc(Cn2c(CNS(=O)(=O)c3cccc([N+](=O)[O-])c3)nc3cccnc32)cc1	8.8%	?	?	-2.4%
COc1ccc(-c2cc(NC=O)c3ncc(-c4cccc(OC)c4)n3c2)cc1	.	5.8µM*	5.17µM*	?
COc1cc(C(=O)O/N=C2\CCCc3c2ccc(OC)c3[N+](=O)[O-])cc(OC)c1OC	2.0%	10.3µM*	3.26µM*	-0.9%
COc1ccc(CNC(=O)c2ccccc2C(=O)O)cc1	2.6%	-4.4%	-16.7%	1.2%
CC#CCC(C)[C@H](O)/C=C/[C@@H]1[C@H]2C/C(=C/CCCC(=O)O)C[C@H]2C[C@H]1O (some centres undefined)	.	15.2%	-2.1%	.
Cc1ccc(-c2noc(-c3nnn(CC(=O)Nc4cccc(C(F)(F)F)c4)c3N)n2)cc1	2.8%	2.06µM*	2.06µM*	-3.7%
Cc1ccc(NC(=O)c2nc[nH]c2C(=O)NCCCCCNC(=O)OC(C)(C)C)cc1	0.7%	?	16.4µM*	-0.4%
CCCCCCNC(=O)O[C@@]12CN(S(=O)(=O)c3ccc(C)cc3)C[C@]1(O)Cn1c(=O)n(CCCCCC)c(=O)n1C2	.	0.3%	?	-2.7%
COc1ccccc1-c1cc(C(F)(F)F)nc(S(=O)(=O)CCCC(=O)NCc2ccc(F)cc2)n1	0.0%	2.91µM*	4.11µM*	-1.5%
Cc1ccc(C)c(N2CCN(C(=O)C3CCCN(c4ncnc5c4nc4n5CCCCC4)C3)CC2)c1 (centres undefined)	4.7%	16.4µM*	23.1µM*	0.4%
Cc1ccccc1-c1cncnc1NCc1cccnc1	.	17.3%	-21.6%	.

Assay outcomes as filed in PubChem.
